Test results reported in PubChem BioAssay AID588800 (Johns Hopkins Ion Channel Center, 2011).
Active and inactive are the calls of the source.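 How the source made its calls: active means peak inhibition of the KCNQ2 potassium channel above 30% at some tested dose, plus a fitted dose response curve; inactive means no inhibition at any dose, or no curve.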

The compounds below were run against Potassium voltage-gated channel subfamily KQT member 2 (Rattus norvegicus) (UniProt O88943) (assay: rat KCNQ2 channel inhibition, SAR follow-up, selectivity assay for KCNK9 inhibitor project, cell-based, FluxOR thallium flux, CRC set 2 (AID 588800)). Conditions: KCNQ2-expressing cells; series mostly up to 30 µM.
Potassium voltage-gated channel subfamily KQT member 2 (Rattus norvegicus), sequence (O88943 whole entry, looked up): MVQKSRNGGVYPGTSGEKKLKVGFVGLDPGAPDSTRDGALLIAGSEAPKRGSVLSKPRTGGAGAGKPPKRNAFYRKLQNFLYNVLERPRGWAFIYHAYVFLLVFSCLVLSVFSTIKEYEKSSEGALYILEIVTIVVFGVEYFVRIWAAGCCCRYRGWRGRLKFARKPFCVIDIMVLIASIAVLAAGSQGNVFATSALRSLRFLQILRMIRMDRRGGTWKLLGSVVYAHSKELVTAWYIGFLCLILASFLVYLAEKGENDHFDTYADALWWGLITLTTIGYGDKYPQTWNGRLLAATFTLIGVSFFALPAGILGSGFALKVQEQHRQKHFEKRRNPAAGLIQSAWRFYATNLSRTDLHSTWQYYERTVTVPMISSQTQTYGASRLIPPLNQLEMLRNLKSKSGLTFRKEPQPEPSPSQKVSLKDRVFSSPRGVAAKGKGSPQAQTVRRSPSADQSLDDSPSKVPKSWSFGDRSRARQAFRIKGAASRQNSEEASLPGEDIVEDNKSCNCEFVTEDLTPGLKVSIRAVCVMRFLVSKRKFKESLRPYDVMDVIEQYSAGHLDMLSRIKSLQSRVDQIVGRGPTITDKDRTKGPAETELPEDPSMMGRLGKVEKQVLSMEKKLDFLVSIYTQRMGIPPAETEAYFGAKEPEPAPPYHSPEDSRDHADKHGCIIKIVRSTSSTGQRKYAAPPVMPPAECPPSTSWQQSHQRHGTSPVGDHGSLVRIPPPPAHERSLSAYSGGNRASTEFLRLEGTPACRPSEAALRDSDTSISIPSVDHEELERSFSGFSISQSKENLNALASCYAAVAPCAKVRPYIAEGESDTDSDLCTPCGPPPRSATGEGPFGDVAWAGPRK

outcome, inactive:
Cc1cccc(C(=O)Nc2cccc(NC(=O)c3ccc(C(F)(F)F)cc3)c2)c1, O=C(Nc1cccc(NC(=O)c2ccncc2)c1)c1ccccc1, CCOc1ccccc1NC(=O)c1cccc(NC(=O)c2ccccc2C(F)(F)F)c1, CC(C1CC2CCC1C2)n1c(-c2ccccc2)n[nH]c1=S (stereo unspecified), O=C(Nc1cccc(NC(=O)c2ccoc2)c1)c1ccccc1, Cc1cccc(C(=O)Nc2cccc(NC(=O)c3ccc(Cl)cc3)c2)c1, COc1ccccc1C(=O)Nc1cccc(NC(=O)c2ccccc2OC(F)(F)F)c1, COc1ccccc1-c1n[nH]c(=S)n1C(C)C1CC2CCC1C2 (stereo unspecified), Cc1cccc(C(=O)Nc2cccc(NC(=O)c3ccco3)c2)c1, COc1ccccc1C(=O)Nc1cccc(NC(=O)c2cccc(C)c2)c1, O=C(Nc1cccc(NC(=O)c2ccc(C(F)(F)F)cc2)c1)c1ccccc1, COc1ccccc1NC(=O)c1cccc(NC(=O)c2ccccc2C(F)(F)F)c1, COc1ccccc1NC(=O)c1cccc(NC(=O)c2ccccc2)c1, O=C(Nc1cccc(NC(=O)c2cccc(C(F)(F)F)c2)c1)c1ccccc1, Cc1cccc(-c2n[nH]c(=S)n2C(C)C2CC3CCC2C3)c1 (stereo unspecified), O=C(Nc1cccc(NC(=O)c2ccc(Cl)cc2)c1)c1ccccc1, O=C(Nc1cccc(NC(=O)c2ccccc2Cl)c1)c1ccccc1, CCOc1ccccc1NC(=O)c1cccc(NC(=O)c2ccc(OC)cc2)c1, Cc1cccc(C(=O)Nc2cccc(NC(=O)c3ccccc3OC(F)(F)F)c2)c1, CN(C)c1ccc(C(=O)Nc2cccc(NC(=O)c3ccccc3)c2)cc1, O=C(Nc1cccc(NC(=O)c2cccs2)c1)c1ccccc1, CC(C1CC2CCC1C2)n1c(-c2cccc(Cl)c2)n[nH]c1=S (stereo unspecified), CC(C1CC2CCC1C2)n1c(C2CCOC2)n[nH]c1=S (stereo unspecified), Cc1cccc(C(=O)Nc2cccc(NC(=O)c3ccccc3C(C)C)c2)c1, CCOc1ccccc1NC(=O)c1cccc(C(=O)NC2CCCC2)c1, Cc1cccc(S(=O)(=O)Nc2cccc(NC(=O)c3ccccc3)c2)c1, CC(C)(C)c1ccc(C(=O)Nc2cccc(NC(=O)c3ccccc3)c2)cc1, Cc1cccc(C(=O)Nc2cccc(NC(=O)c3ccccc3C(F)(F)F)c2)c1, Cc1ccccc1C(=O)Nc1cccc(NC(=O)c2ccccc2)c1, O=C(Nc1cccc(NC(=O)c2cccc(Cl)c2)c1)c1ccccc1, Cc1cccc(C(=O)Nc2cccc(NC(=O)c3ccccc3OCC(C)C)c2)c1, COc1ccccc1NC(=O)c1cccc(NC(=O)C2CCCCC2)c1, Cc1ccc(C(=O)Nc2cccc(NC(=O)c3ccccc3)c2)cc1, CCOc1ccccc1NC(=O)c1cccc(NC(=O)c2ccccc2OC)c1, CCOc1ccccc1NC(=O)c1cccc(NC(=O)C(C)(C)C)c1, COc1cccc(C(=O)Nc2cccc(NC(=O)c3ccccc3)c2)c1
